Data from PubChem BioAssay AID1851 (National Center for Advancing Translational Sciences (NCATS), 2009).
The campaign covered roughly 16,000 compounds. About 4,000 (25%) were called active. Not shown: some 26% with an inconclusive outcome. Not all results are given here. A number with no mark means an inactive call. Calls follow the shape of the dose curve; as a rule, active = well fitted curve in the direction sought with a large enough effect; inconclusive = small, poorly fitted or top-dose-only effect, or effect the other way; inactive = no such curve, though single readings can be large or run the other way.
% is scaled to controls: 0 for no effect and ±100 for the full control effect.

These compounds were tested against Cytochrome P450 2C9 (Homo sapiens) (UniProt P11712) (assay: Cytochrome panel assay with activity outcomes). Conditions: recombinant CYP, pro-luciferin dealkylation, luminescence, p450-cyp2c9; series mostly up to 57.1 µM; activity, negative = inhibition: at the top concentration.
Chain of Cytochrome P450 2C9 (Homo sapiens) (P11712 whole entry, looked up): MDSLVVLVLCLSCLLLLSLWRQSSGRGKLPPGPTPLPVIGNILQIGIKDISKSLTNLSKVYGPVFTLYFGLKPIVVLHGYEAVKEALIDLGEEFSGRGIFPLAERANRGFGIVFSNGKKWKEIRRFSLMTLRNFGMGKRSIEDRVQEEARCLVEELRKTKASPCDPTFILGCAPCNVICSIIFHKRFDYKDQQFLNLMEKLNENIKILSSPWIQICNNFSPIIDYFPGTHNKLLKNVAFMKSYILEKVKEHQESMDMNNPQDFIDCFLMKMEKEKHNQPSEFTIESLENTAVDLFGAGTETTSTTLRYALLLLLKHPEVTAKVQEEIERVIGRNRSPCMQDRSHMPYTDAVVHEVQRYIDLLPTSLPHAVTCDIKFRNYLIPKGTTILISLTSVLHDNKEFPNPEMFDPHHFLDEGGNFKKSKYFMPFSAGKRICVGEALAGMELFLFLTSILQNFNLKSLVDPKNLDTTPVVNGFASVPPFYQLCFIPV
With CN(C)/C=C/C(=O)c1ccc(Cl)cc1 the “activity, negative = inhibition” value was -21.1%.
In the case of C=C(C)C1CC=C(C)/C(=N/NC(=O)c2ccc(NC(=O)c3cccc(C)c3)cc2)C1 (stereo unspecified), the AC50 is reported as 1.58 µM (active).
Compound O=C(O)CCNc1ncnc2nc[nH]c12 has an activity, negative = inhibition of 23.7% [at 11.4 µM].
With C[C@@H]1C(=O)N(C)C(=O)c2nc[nH]c21 the “activity, negative = inhibition” value was 11.7%.
CN(C)c1ncnc2ccc(-c3ccccc3C#N)cc12 gave an activity, negative = inhibition of -7.24% [at 2.29 µM].
NCCSCCc1ccccc1 gave an activity, negative = inhibition of -27.8% [at 11.4 µM].
In the case of N#Cc1c(-c2ccccc2)nc2n(c1=O)CCS2, the “activity, negative = inhibition” value is reported as -5.83%.
With COc1cccc(-c2noc(Cn3nc(C)c([N+](=O)[O-])c3C)n2)c1 the AC50 was 4.47 µM (active).
For CCOc1cc(/C=N/O)cc(Cl)c1OC, the “activity, negative = inhibition” value was 18.3%.
O=C(O)/C=C\[C@H](O)c1ccc(Cl)cc1 was tested, and the “activity, negative = inhibition” value was -12.8%.
In the case of CN(C(=O)COc1cccc(Br)c1)C1CCS(=O)(=O)C1 (stereo unspecified), the “activity, negative = inhibition” value is reported as -30.3%.
For O=C(Nc1ccc2oc(-c3ccccc3F)nc2c1)c1ccc2c(c1)OCCO2, the AC50 was 8.91 µM (active).
COCC(=O)N/N=C/c1ccc(Sc2nc3ccccc3s2)o1 was tested, and the “activity, negative = inhibition” value was 2.01%.
With O=C(CN(Cc1ccccc1Cl)C(=O)c1ccc(CN2CCOCC2)o1)NCC1CCCO1 (stereo unspecified) the “activity, negative = inhibition” value was -3.33%.
With CCCCNCCOCCSc1ccc(Cl)cc1 the “activity, negative = inhibition” value was -16.8%.
Cn1cccc1C(=O)N1CCC2(CC1)CN(c1ccncc1)C2 was tested, and the AC50 was 5.01 µM (active).
For COc1cccc(-c2nccc(N(C)Cc3ccco3)n2)c1, the activity, negative = inhibition was 2.63% [at 2.29 µM].
In the case of COc1ccccc1CNCC(O)(c1ccc(Cl)cc1)c1ccc(Cl)cc1, the AC50 is reported as 15.8 µM (active).
CC1CCCC(NC(=O)C2CCN(S(=O)(=O)N3CCOCC3)CC2)C1C (stereo unspecified) was tested, and the “activity, negative = inhibition” value was -4.6%.
CCOc1ccc(NC(=O)N2CCC(c3ccc(C)cc3)C2)cc1 (stereo unspecified) was tested, and the “activity, negative = inhibition” value was -27.4%.
In the case of Cc1nn(Cc2ccc(Cl)cc2)c(C)c1NC(=O)CSc1nc2c(c(C(F)(F)F)n1)CCc1ccccc1-2, the AC50 is reported as 1.41 µM (active).
In the case of COc1ccccc1N1CCN(C(=O)/C=C/c2ccc3c(c2)OCO3)CC1, the AC50 is reported as 14.1 µM (active).
O=c1c2c(n3cnnc3n1-c1ccccc1)-c1ccccc1CC21CCCCC1 was tested, and the “activity, negative = inhibition” value was -19.1%.
In the case of COCCNC(=O)c1cn(Cc2c(F)cccc2Cl)nn1, the “activity, negative = inhibition” value is reported as -7.08%.
For NS(=O)(=O)c1ccc(NCc2cnc3ccccc3n2)cc1, the activity, negative = inhibition was 1.39% [at 11.4 µM].
With Cc1cccc(C)c1NC(=O)CCN1C(=O)C2C3CCC(C3)C2C1=O (stereo unspecified) the “activity, negative = inhibition” value was -43.2%.
CCN1C(=O)/C(=C2\SC(=S)N(CCCOC)C2=O)c2ccccc21 was tested, and the AC50 was 0.794 µM (active).
Cc1sc2nc(SCC(=O)C(C)(C)C)n(Cc3ccco3)c(=O)c2c1C was tested, and the AC50 was 1.58 µM (active).
With N/C(CC(=O)Nc1cc(C(F)(F)F)ccc1Cl)=N\O the activity, negative = inhibition was 11.2% [at 11.4 µM].
Work on O=C(O)/C=C\C(=O)Nc1ccccn1 yielded an activity, negative = inhibition of 25.1% [at 11.4 µM].
With COc1ccc(C=Nc2c(O)ccc3ccccc23)cc1OC the activity, negative = inhibition was -1.31% [at 11.4 µM].
In the case of O=C(Cc1ccc(Br)cc1)Nc1ccccc1Sc1ccccc1, the AC50 is reported as 2.82 µM (active).
In the case of COC(=O)[C@@]1(Cc2ccc(OC)cc2)[C@H]2c3cc(C(=O)N4CCCC4)n(CCCNc4ncc(C(F)(F)F)cc4Cl)c3C[C@H]2CN1C(=O)c1ccccc1, the AC50 is reported as 7.94 µM (active).
For CC(C)[C@H](N)c1nnc(SCc2ccc(Cl)cc2)o1, the AC50 was 1.78 µM (active).
For COc1ccc(NC(=O)COC(=O)Cn2c(C)nc3ccccc32)cc1OC, the “activity, negative = inhibition” value was -22.4%.
For O=C(Nn1cnc2ccccc2c1=O)c1ccc(F)cc1Cl, the “activity, negative = inhibition” value was 13.4%.
With O=C(COc1ccc(Cl)cc1Cl)N/N=C/CCc1ccccc1 the AC50 was “inactive”.
In the case of Cc1ccc(C(=O)NNC(=O)CSc2nnc(-c3ccncc3)n2-c2ccc(C)cc2)cc1, the AC50 is reported as 5.01 µM (active).
With CC(C)OC(=O)c1cc2c(OC[C@@H](O)CNC(C)(C)C)cccc2[nH]1 the “activity, negative = inhibition” value was -2.97%.
In the case of COc1ncc2nc(-c3cc(F)cc(F)c3)c(=O)n(-c3ccccc3)c2n1, the “activity, negative = inhibition” value is reported as -1.98%.
In the case of O=C(CCCN1CCC(O)(c2cccc(C(F)(F)F)c2)CC1)c1ccc(F)cc1, the “activity, negative = inhibition” value is reported as 19.7%.
Brc1ccc(-c2csc(N3CCC(c4ccccc4)C3)n2)cc1 (stereo unspecified) was tested, and the AC50 was 10 µM (active).
In the case of O=C(CN1CCN(S(=O)(=O)c2ccccc2)CC1)NC(=O)NCc1ccccc1, the “activity, negative = inhibition” value is reported as -15.7%.
With O=C1/C(=C/c2ccccc2)[C@@H](NC2CCCCC2)c2ccccc21 the AC50 was 3.98 µM (active).
With NC(=NCc1ccc(Cl)c(Cl)c1)NC(=O)c1nc(Cl)c(N)nc1N the “activity, negative = inhibition” value was -18.8%.
For O=C(O)[C@H](Cc1c[nH]c2ccccc12)N1C(=O)c2ccccc2C1=O, the activity, negative = inhibition was 6.23% [at 11.4 µM].
CN(C)c1nccc(N(Cc2ccccc2)Cc2ccccc2)c1C#N was tested, and the AC50 was 2.24 µM (active).
CC(C)CO/N=C1/C[C@@H](O)[C@@H](O)[C@@H]2[C@@H]3C(=O)N(C[C@@H]4CCCO4)C(=O)[C@H]3CC[C@@H]12 gave an activity, negative = inhibition of 18.7% [at 11.4 µM].
With CC(C)(C)S(=O)(=O)c1cnc2c(-c3ccc(F)cc3)cnn2c1N the “activity, negative = inhibition” value was -14%.
For COc1ccc(/C=C/C(=O)Nc2ccccc2C(=O)N2CCCC2)cc1, the AC50 was 15.8 µM (active).
CCOC(=O)c1oc2ccccc2c1NC(=O)c1ccc2c(c1)OCO2 was tested, and the “activity, negative = inhibition” value was -7.45%.
COc1ccc(C(C(=O)NC2CCCCC2)N(C(=O)c2sc(C)nc2C)c2ccc(C(C)=O)cc2)cc1 (stereo unspecified) was tested, and the “activity, negative = inhibition” value was -11.5%.
In the case of C/C=C\C[C@@H](C)[C@@H](O)[C@H]1C(=O)N[C@@H](CC)C(=O)N(C)CC(=O)N(C)[C@@H](CC(C)C)C(=O)N[C@@H](C(C)C)C(=O)N(C)[C@@H](CC(C)C)C(=O)N[C@@H](C)C(=O)N[C@H](C)C(=O)N(C)[C@@H](CC(C)C)C(=O)N(C)[C@@H](CC(C)C)C(=O)N(C)[C@@H](C(C)C)C(=O)N1C, the “activity, negative = inhibition” value is reported as -1.45%.
For Nc1ccc(S(=O)(=O)NCc2nccs2)cc1, the activity, negative = inhibition was -21.4% [at 11.4 µM].
In the case of COc1ccc2cc3cc(C(=O)NCCCN4CCOCC4)oc3nc2c1, the AC50 is reported as “inactive”.
With COC(=O)c1c(-c2cc(OC)c(OC)c(OC)c2)c2ccc(OCc3ccccn3)cc2c(=O)n1-c1ccc(N)cc1 the AC50 was 3.98 µM (active).
In the case of C[C@@H](C(=O)NCc1nc2ccccc2[nH]1)[C@@H]1C[C@@]1(C)[C@@H](NC(=O)OCc1ccccc1)c1ccccc1, the AC50 is reported as 10 µM (active).
With Cc1n[nH]c(=S)n1/N=C/c1ccc(Br)o1 the “activity, negative = inhibition” value was -10.7%.
CN1CCN(c2ncc3ncc(=O)n(Cc4cccs4)c3n2)CC1 was tested, and the “activity, negative = inhibition” value was -7.33%.
For CCC(C(=O)Nc1cccc(C(F)(F)F)c1)c1ccccc1 (stereo unspecified), the AC50 was 2.82 µM (active).
In the case of CC(C)CNC(=O)O, the activity, negative = inhibition is reported as -4.26% [at 11.4 µM].
Cn1ncc2c(NCCc3ccccc3)nc(Cl)nc21 gave an activity, negative = inhibition of -22.7% [at 11.4 µM].
For O=C(NCCN1CCOCC1)c1csc2c1CCCCC2, the “activity, negative = inhibition” value was 24.6%.
In the case of O=C(c1ccc(S(=O)(=O)N2CCCCCC2)cc1)N1CCC(CN2C(=O)c3cccc4cccc(c34)C2=O)CC1, the “activity, negative = inhibition” value is reported as -4.99%.
CC(=O)N1CCC2(CCCN(Cc3ccccc3)C2)CC1 was tested, and the “activity, negative = inhibition” value was -9.6%.
For COC(=O)[C@@]1(Cc2ccccc2)[C@H]2c3cc(C(=O)N4CCCC4)[nH]c3C[C@H]2CN1C(=O)c1ccccc1, the AC50 was 0.794 µM (active).
COc1ccc2ccccc2c1/C=C\C(=O)c1ccccc1 was tested, and the AC50 was 1.26 µM (active).
For Cc1ccc2nc(-c3cccnc3)oc2c1, the AC50 was 25.1 µM (active).
Cc1cccc(NC(=O)N(Cc2nc3ccccc3c(=O)[nH]2)C2CCCC2)c1 was tested, and the AC50 was 5.62 µM (active).
With Oc1ccccc1CNn1cnnc1 the “activity, negative = inhibition” value was -7.99%.
With O=c1c(-c2ccccc2)nc2cnc(Oc3cccc(Cl)c3)nc2n1C1CC1 the AC50 was 0.251 µM (active).
In the case of Cc1ccc(-n2[nH]c(C)c(C=Nc3ccc4[nH]c(=O)[nH]c4c3)c2=O)cc1C, the “activity, negative = inhibition” value is reported as -17.8%.
In the case of CSC(=NC#N)N1CCN(c2ccc(Cl)cc2)CC1, the AC50 is reported as 5.01 µM (active).
In the case of O=C(Nc1cccc(F)c1)N1CCC2(CC1)CCN(C(=O)c1csnn1)CC2, the “activity, negative = inhibition” value is reported as -10.3%.
With N#Cc1ccc(CN2CC[C@@]3(CCCN(C(=O)c4cc(C(F)(F)F)cc(C(F)(F)F)c4)C3)C2)cc1 the “activity, negative = inhibition” value was 12.4%.
In the case of COc1c(/C=N/Nc2nc(N3CCCCC3)nc(N3CCCCC3)n2)cccc1[N+](=O)[O-], the “activity, negative = inhibition” value is reported as -38.8%.
For Cc1ccc(CN(C(=O)c2cc3ccccc3oc2=O)C2CCS(=O)(=O)C2)cc1 (stereo unspecified), the AC50 was 11.2 µM (active).
O=c1c(-c2ccccc2)nc2cnc(N3CCOCC3)nc2n1C1CC1 was tested, and the AC50 was 10 µM (active).
For CCOc1ccc(C(=O)Nc2cnn(Cc3ccc(Cl)c(Cl)c3)c2)cc1, the AC50 was 17.8 µM (active).
In the case of N=C1CCC[C@@H]1C(=S)SCCC(N)=O, the activity, negative = inhibition is reported as 17.6% [at 11.4 µM].
In the case of C/C(CC(=O)NCc1ccco1)=N\NC(=O)Cc1ccccc1, the “activity, negative = inhibition” value is reported as -20.5%.
O=C(Nc1nnc(C2CC2)s1)c1ccncc1 was tested, and the AC50 was 8.91 µM (active).
With CCNc1ncc2nc(-c3cn(C)c4ccccc34)c(=O)n(Cc3cccs3)c2n1 the AC50 was 20 µM (active).
With CC(=O)N1N=C(c2cccc([N+](=O)[O-])c2)OC1c1ccccc1Cl (stereo unspecified) the AC50 was 0.891 µM (active).
With Cn1c(=O)n(-c2cccc(Cl)c2)c(=O)c2c3c(sc21)COC(C)(C)C3 the AC50 was 15.8 µM (active).
Cc1cccc(N(CC(=O)N2CCOCC2)S(C)(=O)=O)c1 was tested, and the AC50 was “inactive”.
In the case of COc1ccc(CONS(=O)(=O)c2ccc(NC(C)=O)cc2)cc1Cl, the AC50 is reported as 12.6 µM (active).
CCOC(=O)c1c(NC(=O)C2C3CCC(O3)C2C(=O)O)sc(C)c1-c1ccc(C)cc1 (stereo unspecified) was tested, and the “activity, negative = inhibition” value was 12.3%.
With Cc1ccc(CSc2nc3c(c(SCC(=O)O)n2)CCCC3)cc1 the AC50 was 5.62 µM (active).
Nc1ncnc2nc(N3CCN(CCO)CC3)[nH]c12 was tested, and the activity, negative = inhibition was -3.79% [at 11.4 µM].
COc1ccccc1-c1nc(Nc2ccncc2)c2ccccc2n1 was tested, and the activity, negative = inhibition was -28.7% [at 2.29 µM].
In the case of COc1cc(OC)c(NC(=S)Nc2cccc(C(C)=O)c2)cc1Cl, the AC50 is reported as 5.01 µM (active).
For Cc1cccc(OCC(=O)N2CCC(N3CCCCCC3)CC2)c1, the “activity, negative = inhibition” value was -26.9%.
For COc1ccc(C[C@H](N)C(=O)N[C@@H]2[C@H](O)[C@H](n3cnc4c(N(C)C)ncnc43)O[C@@H]2CO)cc1, the “activity, negative = inhibition” value was -0.46% [at 25.6 µM].
For Cc1ccc(N2C(=O)c3n[nH]c(C)c3C2c2ccccn2)cc1 (stereo unspecified), the “activity, negative = inhibition” value was -12.8%.
Compound O=C1[C@H]2[C@H]3[C@H](O)[C@H](O)C/C(=N/OC[C@@H](O)COCc4ccco4)[C@@H]3CC[C@@H]2C(=O)N1Cc1ccc2c(c1)OCO2 has an activity, negative = inhibition of 3.23% [at 11.4 µM].
